# Data reported in PubChem BioAssay AID1347383 (Zoeller Lab, School of Medicine, Boston University, 2020).
# Activity calls are given as the source filed them.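 Rule for the calls: active = cell survival after UV exposure 2 SD above solvent-only control wells at 10 µM, confirmed on one or two repeats; inactive = the rest.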
# Experiment: cell survival after pyrene fatty acid photosensitization – ZR-82 cells, Analyticon library, screen 2, phospholipid biosynthesis inhibitor project, primary screen (AID 1347383);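 note: survival reflects blocked phospholipid synthesis cutting uptake of the phototoxic fatty acid; compound and fatty acid exposure 3 h then viability read next day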
# Settings: ZR-82 CHO cells, pyrene-fatty acid UV killing, CellTiter Blue; at 10 µM; peroxisome-deficient CHO-K1 variant; with DGAT-1, DGAT-2 and ACAT inhibitors
row,Structure (SMILES),outcome
1,C=C(C)[C@H]1CC[C@]2(C(=O)O)CC[C@]3(C)C(CCC4[C@@]5(C)CCC(=O)C(C)(C)C5CC[C@]43C)C12 (stereo not given in full),inactive
2,CC1(C)CC2C(O)c3cocc3CC(C)(O)C2C1 (stereo not given),inactive
3,O=c1[nH]c2ccccc2c(-c2cccc(O)c2)c1O,inactive
4,Cn1c(=O)c2c(ncn2C)n(C)c1=O,inactive
5,CO[C@@H]1C(=O)CC[C@]2(O)CS[C@H](CC=C(C)C)[C@](C)(O)[C@@]12O,inactive
6,C=C[C@@]1(C)CCC2=C(C1)C(=O)CC1[C@](C)(C(=O)O)CCC[C@]21C (stereo not given in full),inactive
7,CC(C)(O)c1ccc2c(c1)CCC1C(C)(C(=O)O)CCCC21C (stereo not given),inactive
8,CCCCCCCCCCCCC(O)/C=C/CCC(=O)O (stereo not given),inactive
9,C=C[C@]1(C)C[C@](O)([C@@H]2OC2(C)C)Oc2c1c(=O)oc1cccc(CC)c21,inactive
10,C=CC(C)(C)c1cc(/C=C/C(=O)c2ccc(OC)cc2)c(O)cc1O,inactive
11,CCCO[C@@H]1O[C@H](CO)[C@@H](O)[C@H](O)[C@H]1O[C@@H]1OC[C@@H](O)[C@H](O)[C@H]1O,inactive
12,COC(=O)C(CO)NC(=O)c1cccc(O)c1O (stereo not given),inactive
13,COc1cc(O[C@@H]2O[C@H](CO)[C@@H](O)[C@H](O)[C@H]2O)cc(OC)c1OC,inactive
14,COCc1c(OC)cc2c(c1O)C(O)OCC2 (stereo not given),inactive
15,COc1c(O)cc([C@@H]2Oc3cc(O)cc(O)c3C[C@@H]2O)cc1O,inactive
16,CC(=O)OC1C(=O)C2C3OCC4=C3[C@@](C)(CC[C@@H]4O)CC[C@]2(C)[C@H]1C(C)C (stereo not given in full),inactive
17,CNC(=O)Oc1ccc2c(c1)[C@]1(C)CCN(C)[C@@H]1N2C,inactive
18,CC(C)=CCCC1(C)C(CC=C(C)C)CC2(CC=C(C)C)C(=O)C(=C(O)c3ccccc3)C(=O)C1(C)C2=O (stereo not given),inactive
19,O=C1c2c(O)cc(O)cc2O[C@H](c2ccccc2)[C@H]1O,inactive
20,COC(=O)/C=C(\C)CCC1(C)C(C)CCC2(C)C(C)=CC(=O)CC21 (stereo not given),inactive

row,Structure (SMILES),outcome
1,COc1c2ccoc2c(OC)c2oc(=O)ccc12,inactive
2,COC1C(OC(=O)/C=C/C=C/C=C/C=C/C(=O)O)CCC2(CO2)C1C1(C)OC1CC=C(C)C (stereo not given),inactive
3,COc1cc(/C=C(/C)C(C)Cc2ccc(O)c(OC)c2)ccc1O (stereo not given),inactive
4,COc1cc(C(O)C(C)O)ccc1OC(C)Cc1cc(OC)c(OC)c(OC)c1 (stereo not given),inactive
5,C=CCc1ccc(O)c(O)c1,inactive
6,Nc1c(O)cccc1C(=O)O,inactive
7,C=C(CO)C(=O)O[C@H]1CC(=C)[C@@H]2CC(=O)[C@H](C)[C@@H]2[C@H]2OC(=O)C(=C)[C@@H]21,inactive
8,O=C(O)c1ccc(OC2OC(CO)C(O)C(O)C2O)cc1 (stereo not given),inactive
9,COc1cc(C2OC(c3ccc(O)c(OC)c3)C(C)C2C)ccc1O (stereo not given),active
10,CC/C=C\CC1C(=O)C=CC1(CCCCC1CCC(=O)O1)OC(C)=O (stereo not given),inactive
11,CCC(C)C1NC(=O)C(C)NC1=O (stereo not given),inactive
12,COC(=O)/C=C/c1ncn(C)c1CC=C(C)C,inactive
13,Cc1c(O)cc2c(c1O)C(=O)c1ccccc1C2=O,inactive
14,CC(=O)c1ccc(O[C@@H]2O[C@H](CO)[C@@H](O)[C@H](O)[C@H]2O)cc1,inactive
15,O=C1CC(c2ccc(O)cc2)Oc2cc(O)cc(O)c21 (stereo not given),inactive
16,CC(=O)NC(Cc1c[nH]c2ccccc12)C(=O)O (stereo not given),inactive
17,CC/C=C/C=C/C1(C)OC(=O)C(C(C)=O)=C1O (stereo not given),inactive
18,Nc1ccn(C2CC(O)C(CO)O2)c(=O)n1 (stereo not given),inactive
19,CCCCCCCCCCC1CC2=C(OC(CCCCCCC)CC2=O)C(=O)O1 (stereo not given),inactive
20,Oc1ccccc1-c1c(O)cc(O)c(-c2ccccc2)c1O,inactive
